An excerpt weighted towards active compounds, which were near 19% of everything screened.
VP16 counter: inhibits Gal4-VP16 luciferase reporter, ROR gamma counter-screen. 310,000 tested, 3.5% active. AID 2546. Potency, µM (series often up to 53.6 µM), for the others: top-dose activity, negative = inhibition, usual class: inhibitors. Drosophila S2 Gal4-VP16 UAS-luciferase, luminescence, 20 h;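 also: Gal4-VP16 expression switched on by copper sulfate through the metallothionein promoter; nearly all actives have a fitted effect of over 50% in size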
TDP1 inh: TDP1 (human) enzyme inhibition; Q9NUW8; recombinant TDP1, AlphaScreen DNA substrate cleavage; Potency, µM (top dose mostly 130 µM), for inactives: at the highest dose activity change, negative = inhibition, most hits filed as inhibitors; 350,000 tested, 0.28% active; AID 485290; also: nearly all actives have a fitted effect of over 40% in size
Target sequence (Q9NUW8 whole entry, looked up): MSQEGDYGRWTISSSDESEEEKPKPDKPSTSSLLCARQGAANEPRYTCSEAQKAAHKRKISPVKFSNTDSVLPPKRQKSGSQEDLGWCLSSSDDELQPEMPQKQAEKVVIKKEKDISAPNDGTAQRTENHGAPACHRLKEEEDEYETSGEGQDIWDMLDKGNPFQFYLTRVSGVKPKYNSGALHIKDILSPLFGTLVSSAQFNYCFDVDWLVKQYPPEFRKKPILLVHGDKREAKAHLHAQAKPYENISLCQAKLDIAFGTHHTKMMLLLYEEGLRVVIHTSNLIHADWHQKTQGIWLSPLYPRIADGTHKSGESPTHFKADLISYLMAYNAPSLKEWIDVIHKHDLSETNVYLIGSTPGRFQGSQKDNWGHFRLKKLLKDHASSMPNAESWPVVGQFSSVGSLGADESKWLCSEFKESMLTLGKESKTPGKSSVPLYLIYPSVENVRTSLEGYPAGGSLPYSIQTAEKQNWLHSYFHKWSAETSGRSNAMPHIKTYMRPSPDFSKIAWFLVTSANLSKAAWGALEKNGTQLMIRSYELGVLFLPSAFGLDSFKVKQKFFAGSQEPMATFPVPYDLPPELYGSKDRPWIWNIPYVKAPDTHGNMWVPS
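Recombinant E. coli-expressed Tdp1 (1 nM) preincubated with compound 15 min at RT, then 5'-biotin/3'-phosphotyrosine-FITC DNA substrate (15 nM) added for 5 min. AlphaScreen beads (10 ug/ml) added, 10 min RT; tyrosine-FITC cleavage read as signal loss.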
DT40 TDP1 no CPT: qHTS for Inhibitors of human tyrosyl-DNA phosphodiesterase 1 (TDP1): qHTS in cells in absence of CPT; DT40 Tdp1-/- hTDP1 cells, no CPT, ATP luminescence, 48 h; Potency, µM (titrated, usually from 46.2 µM), inactives show top-dose activity change, negative = growth inhibition, usual class: inhibitors; 420,000 tested, 15% active; AID 686978, 2013; also: nearly all actives have a fitted effect of over 55% in size
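Camptothecin absent (DMSO only). Human TDP1-complemented DT40 knockout cells, 400 cells/well, 37 °C for minimum 48 hr; ATP measured via CellTiter-Glo, 30 min dark incubation, luminescence.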
TDP1 cell CPT: growth inhibition of DT40 Tdp1-/-;hTDP1 cells with camptothecin (screen for TDP1 inhibitors). chicken DT40 Tdp1-/-;hTDP1 cells + 20 nM CPT, ATP luminescence, 48 h. Potency, µM (doses to about 46.2 µM), without a hit: at the highest dose activity change, negative = growth inhibition, hits mostly inhibitors. 420,000 tested, 12% active. AID 686979; also: nearly all actives have a fitted effect of over 55% in size
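Chicken DT40 Tdp1-/- cells complemented with human TDP1, 400 cells/well, exposed to compounds plus 20 nM camptothecin for at least 48 h at 37 C; viability read as ATP content by CellTiter-Glo luminescence.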
RORgamma inh: ROR gamma (mouse) transcription inhibition; P51450; Potency, µM (highest dose often 53.6 µM), for the others: at the highest dose activity change, negative = inhibition, usual class: inhibitors; Drosophila S2 Gal4-RORgamma UAS-luciferase reporter, 20 h; AID 2551; 310,000 tested, 5.4% active; also: nearly all actives have a fitted effect of over 60% in size
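Using a luciferase readout, inhibitors were identified by reduced reporter activity in Drosophila cells coexpressing a copper-inducible Gal4–ROR gamma fusion and UAS-driven Photinus luciferase, incubated 20 hr after 700 uM copper sulfate.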
An asterisk follows results filed as active; ? = inconclusive; / = no result given; [ ] = remark or other dose. Calls follow the shape of the dose curve; as a rule, active = well fitted curve in the direction sought with a large enough effect; inconclusive = small, poorly fitted or top-dose-only effect, or another doubt; inactive = no such curve, though single readings can be large; an effect the other way counts as inactive or inconclusive. % is scaled to controls: 0 for no effect and ±100 for the full control effect; potency is read from the fitted curve at half-maximal effect.

SMILES	VP16 counter	TDP1 inh	DT40 TDP1 no CPT	TDP1 cell CPT	RORgamma inh
CN=C(C)c1c(O)c2ccccc2oc1=O	0.4%	0.0%	-7.4%	0.0%	-9.1%
COc1ccccc1CNC(=O)CCCCn1c(=O)c2ccccc2n(Cc2ccccc2F)c1=O	/	3.6%	2.31µM*	3.66µM*	/
CC(=O)NC(Cc1cc(C)ccc1C)C(=O)N1CCN(C(=O)c2ccccc2Br)CC1 (stereo not given)	2.5%	6.2%	-0.8%	?	1.3%
O=C(COc1ccccc1-c1ccccc1)NCc1cccc(Cl)c1	-10.8%	-5.5%	?	20.6µM*	?
CC1=CC(=O)C=C(C)C1=NOC(=O)/C=C\c1ccccc1	?	7.0%	-6.3%	16.4µM*	?
O=C(NCc1ccco1)c1ccc(Cn2c(SCc3ccccc3)nc3cccnc32)cc1	/	7.5%	25.9µM*	4.11µM*	/
CCOc1ccccc1NC(=O)COC(=O)c1cccc(-c2ccc(OC(C)=O)cc2)c1	-26.1%	0.0%	25.9µM*	?	24.0%
Cc1ccc(C)n1-c1nnc(N2CCCC(C(=O)Nc3ccc(C(C)C)cc3)C2)s1 (stereo not given)	/	2.5%	13µM*	20.6µM*	/
COC(=O)c1cc(NC(=O)c2cccc([N+](=O)[O-])c2C)ccc1Cl	10.4%	0.0%	16.4µM*	-23.9%	13.0%
Cn1c(=O)[nH]c(=O)c2c1nc(N1CCCC1)n2CCCSc1nnnn1-c1ccccc1	-16.1%	2.7%	16.4µM*	20.6µM*	18.2%
Oc1ccc2ccccc2c1CN1CCOCC1	4.8%	5.0%	-22.0%	-13.3%	-18.3%
O=C(CSc1ccc2nnc(-c3ccc(Cl)cc3)n2n1)N1CCCc2ccccc21	-4.9%	5.7%	23.1µM*	-65.8%	27.8%
CC(=O)c1ccccc1-c1ccc2c(c1)CC(CNC(=O)c1ccnc(Cl)c1)O2 (stereo not given)	/	/	20.6µM*	23.1µM*	/
O=C(CCC1CCCC1)NCCCNC(=O)CCC1CCCC1	/	2.8%	-2.0%	1.0%	/
O=C(c1cccc(Cl)c1)N1CCC(=O)N(C(COCc2ccccc2)Cc2ccccc2)CC1 (stereo not given)	-2.6%	1.3%	?	?	29.0%
COCCOC(=O)c1c(C)oc2ccc(OC(=O)COc3c(F)c(F)c(F)c(F)c3F)cc12	-6.5%	-8.7%	-6.4%	2.2%	14.0%
S=C(NCc1ccccc1)N1CCCCC1	13.2%	5.5%	-13.2%	-3.2%	?
O=C(O)/C(=C\c1ccc(Br)cc1)NC(=O)c1cccs1	2.6%	0.6%[0.0935 µM]	-11.1%	-3.0%	-7.8%
O=C(COc1cccc(OC(F)F)c1)Nc1ccc(SC(F)F)cc1	-0.1%	0.0%	?	-17.3%	19.3%
Clc1ccc(-c2nc3cnccn3c2NC2CCCC2)cc1	-8.7%	4.2%	25.9µM*	?	1.2%
CCCCNC(=O)CCC(=O)Nc1ccc2nc(N3CCCCC3)cc(C)c2c1	-16.9%[10 µM]	2.6%	?	?	13.0%
COc1cc2nc(N3CCCN(C)CC3)nc(N3CCN(C)CC3)c2cc1OC	/	/	15.8µM*	14.1µM*	/
Cc1ccc(C(=O)NC2CCCc3ccccc32)cc1[N+](=O)[O-] (stereo not given)	-22.6%	5.4%	14.6µM*	?	7.5%
CCN(CC(=O)NCc1ccccn1)S(=O)(=O)c1ccc(OC)cc1	-1.8%	0.7%	-15.1%	14.2%	-6.6%
CN1CCN(CCCN(Cc2cccs2)C(=S)Nc2ccc(Cl)cc2)CC1	-2.5%	-2.6%	?	?	-6.1%
SMILES	VP16 counter	TDP1 inh	DT40 TDP1 no CPT	TDP1 cell CPT	RORgamma inh
CC1(C(=O)Nc2ccc3nc[nH]c3c2)CCN1C(=O)C1(c2ccccc2)CCCC1 (stereo not given)	/	/	?	-29.4%	/
CC(C)NC(=O)C1(C)CCCN1C/C=C/c1ccccc1 (stereo not given)	/	/	23.1µM*	20.6µM*	/
CCN1CCN(C(=O)c2cc(COc3ccc(F)cc3F)on2)[C@@H](C)C1=O	-23.0%	1.8%	16.4µM*	-40.5%	?
O=c1c2cc3c(cc2nc2sc(Nc4ccc(F)c(Cl)c4)nn12)OCO3	/	0.0%	-1.4%	-14.2%	/
COc1ccc2cc(C(=O)NCc3ccc4c(c3)CCN4C(=O)c3ccc(C)cc3)[nH]c2c1	/	5.4%	?	13µM*	/
O=S(=O)(c1ccc(-c2ccccc2)cc1)N1CCOCC1	-6.6%	0.0%	8.2%	4.2%	12.0%
CC(C)CNC(=O)c1ccc(COc2ccc(Cl)cc2Cl)o1	-1.7%	0.0%	20.6µM*	14.6µM*	40.1%
COc1ccc(CNc2nc3ccccc3c3nc(-c4ccccc4)nn23)cc1	/	-2.9%	11.6µM*	-8.5%	/
O=C(Nc1ccc(NC(=O)c2ccc(Cl)cc2Cl)cc1)c1ccc2c(c1)OCO2	4.3%	-11.5%	-10.7%	-15.7%	-24.8%
CN(c1ccc(OCC(=O)Nc2cc(Cl)ccc2C(=O)O)cc1)S(=O)(=O)c1ccc(F)cc1	/	-10.8%	-23.8%	-19.4%	/
Cc1cc(N/N=C/c2ccccc2Br)nc2ccccc12	15.8µM*	5.7%	?	?	0.562µM*
O=S(=O)(c1ccc(NC(=S)Nc2ccc(OC(F)F)cc2)cc1)N1CCOCC1	13.2%	4.3%	?	?	-3.2%
CCOc1cc(C)c(S(=O)(=O)N2CCCC2)cc1C	1.7%	-7.7%	?	-8.9%	-13.2%
O=S(=O)(Nc1ccc(N2CCCCC2)cc1)c1ccc(F)cc1	-24.3%	2.6%	29.1µM*	16.4µM*	5.2%
CCn1c(SCc2cccc(Br)c2)nnc1-c1nonc1NC(C)=O	/	2.6%	23.1µM*	18.4µM*	/
CCN1C(=O)[C@H]2[C@@H](c3ccc(OC)cc3)N[C@]3(CCCN(Cc4ccc(C(F)(F)F)cc4)C3=O)[C@H]2C1=O	/	/	18.4µM*	?	/
COC(=O)c1c(N=CN(C)C)c(C#N)c2n1CCCC2	-9.7%	0.0%	3.0%	-2.8%	-21.2%
Nc1c(Cl)cnn(-c2ccccc2)c1=O	/	/	-1.6%	7.0%	/
CC(C)(C)c1ccc(C(=O)Nc2ccc(C(=O)OCc3cc(=O)n4ccsc4n3)cc2)cc1	/	-6.2%	20.6µM*	20.6µM*	/
Cc1cc(C)n(CCc2nc(-c3cccs3)cs2)n1	-2.6%	1.0%[56.1 µM]	?	?	-11.2%
COc1ccc([C@H]2C[C@H](O)[C@@H](n3cc(-c4ccc(F)cc4)nn3)CN2CC2CCCCC2)cc1	/	/	?	-61.4%	/

Source: PubChem
